This is an account of results in PubChem BioAssay (NCATS).

Molecules are shown by their SMILES. Where “and” joins values, the source holds several entries; their conditions need not be identical. Equal entries are not always repeated. Records with an inconclusive call do not appear. Calls of active or inactive are those of the source. Unless noted, calls come from the whole dose curve; as a rule, active = well fitted curve in the direction sought with a large enough effect; inconclusive = small, poorly fitted or top-dose-only effect, or another doubt; inactive = no such curve, though single readings can be large; an effect the other way counts as inactive or inconclusive.

Assay [1] addresses Alpha-galactosidase A (Homo sapiens) (UniProt P06280). As to the kind of experiment: Counterscreen for Glucocerebrosidase Inhibitors: qHTS Assay for Human alpha-Galactosidase at pH 4.5 (AID 992). Note: 0% is about no effect. The method, boiled down: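 Enzyme at 2 nM final was combined with compound (0.7 nM to 77 uM) and 80 uM 4-methylumbelliferyl alpha-D-galactopyranoside in 50 mM citric acid, 0.005% Tween-20, pH 4.5. After 20 min at room temperature, fluorescence was read (Ex 365/Em 440 nm); AC50 came from Hill fits.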
(In general: Counterscreens check selectivity or assay interference.)

The target in assay [2] is alpha-glucosidase (Oryza sativa, rice) (UniProt Q653V4). Put plainly: Counterscreen for Glucocerebrosidase Inhibitors: qHTS Assay for Rice alpha-Glucosidase at pH 5.0 (AID 997).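 Note: 0% = full activity with enzyme and -100% = basal without enzyme.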 The method, boiled down: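 Rice alpha-glucosidase (4 nM final) with 400 uM 4-methylumbelliferyl-alpha-D-glucopyranoside in citrate buffer pH 5.0, 20 min at room temperature, stopped at pH 10; fluorescence 365/440 nm, compounds 0.7 nM–77 uM, AC50 from Hill fits.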

The nature of assay [3]: Validation of Assay for Modulators of Lamin A Splicing (AID 1459; active = well fitted curve in the direction sought with a large enough effect in the signal ratio; the % refers to the signal ratio;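 note: cells exposed to compound for two days before reading; 0% is about no effect; ratio rise marks activators and ratio drop marks inhibitors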). An outline of the steps:
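Splicing correction is reported by an EGFP-containing lamin A minigene in stably transfected S3 HeLa cells, while DsRed2 controls for viability and nonspecific signal. Cells are exposed to compounds for 48 hrs before the GFP over RFP ratio is taken.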

Assay [4] is described as follows: qHTS Assay for Lipid Storage Modulators (AID 1519; calls by dose curve; for activity change, negative = inhibition: % is set by controls: 0 for no effect and ±100 for the full control effect). Particulars: Drosophila S3 cells, BODIPY lipid droplet/cell ratio, laser cytometry, cells loaded with oleic acid; for activity change, negative = inhibition: at 57.5 µM (top of the series). The method, boiled down: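 Cells seeded at 5,000 per well were treated with compounds over a concentration series and loaded with oleic acid (400 uM, as added). Lipid droplet fluorescence (488 nm excitation, 500-530 nm channel) was read by laser-scanning cytometry and normalized to 20 uM Triacsin C.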

For assay [5], the target named is DNA repair nuclease/redox regulator APEX1 (Homo sapiens) (UniProt P27695). As to the kind of experiment: qHTS Validation Assay for Inhibitors of the Human Apurinic/apyrimidinic Endonuclease 1 (APE1) (AID 1705; note: potency is the fitted concentration of half-maximal effect;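 for activity change, negative = inhibition: TAMRA fluorescence gain over two minutes as APE1 cuts a quenched THF abasic duplex; % is set by controls: 0 for no effect and ±100 for the full control effect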). The method, boiled down:
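Endonuclease activity of human APE1 is followed as dequenching when the enzyme incises a tetrahydrofuran abasic site in a short duplex labelled 5'-TAMRA/3'-BHQ-2 (50 nM final), after 15 min enzyme–compound preincubation at room temperature.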
A general note: Quantitative high-throughput screening tests each substance at several concentrations.

Assay [6] can be described thus: Counterscreen for APE1 Inhibitors: Fluorescent Dye Displacement Validation Assay (AID 1707).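 For activity change, negative = inhibition: plate controls were ThO with dsDNA and no compound for no effect and ThO without dsDNA for full effect.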 Note: potency is the fitted concentration of half-maximal effect. An outline of the steps: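 Thiazole Orange displacement from dsDNA: 250 nM ThO with 50 nM TAMRA-labelled abasic-site (tetrahydrofuran) duplex in 50 mM Tris-HCl pH7.5, 50mM NaCl, 2 mM MgCl2, 0.01% Tween-20. Loss of endpoint fluorescence (ex 480 nm, em 540 nm) flags DNA binders.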

Assay [7] concerns the target Endonuclease 4 (Escherichia coli (strain K12)) (UniProt P0A6C1). Put plainly: Counterscreen for APE1 Inhibitors: qHTS Validation Assay for Inhibitors of Endonuclease IV (AID 1708). For activity change, negative = inhibition: % is set by controls: 0 for no effect and ±100 for the full control effect. Note: potency is the fitted concentration of half-maximal effect. An outline of the steps: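 E. coli EndoIV at 2 nM final, preincubated 15 min at room temperature with compound, then 50 nM TAMRA/BHQ-2 THF abasic-site duplex added. Buffer: 50 mM Tris-HCl pH 7.5, 50 mM NaCl, 2 mM MgCl2, 1 mM DTT, 0.01% Tween-20. Kinetic fluorescence increase, third minus first read.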

A short description of assay [8]: qHTS for differential inhibitors of proliferation of Plasmodium falciparum line GB4 (AID 1816).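 For activity change, negative = inhibition: 0% = vehicle DMSO and -100% = reference inhibitor.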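 Note: parasite growth measured after 72 h incubation.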 Note: potency is the fitted concentration of half-maximal effect. Conditions: Potency: Plasmodium falciparum GB4 proliferation inhibition.
Assay [9] can be described thus: qHTS for differential inhibitors of proliferation of Plasmodium falciparum line 7G8 (AID 1815).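 For activity change, negative = inhibition: plate controls were vehicle wells for no effect and reference inhibitor wells for full effect.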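 Note: parasite growth measured after three days of incubation.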 Note: potency is the fitted concentration of half-maximal effect.
Assay [10] in a line: qHTS for differential inhibitors of proliferation of Plasmodium falciparum line 3D7 (AID 1876). Note: potency is the fitted concentration of half-maximal effect.
Assay [11] in a line: qHTS for differential inhibitors of proliferation of Plasmodium falciparum line D10 (AID 1877).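 Note: parasites grown with compound for 72 h before DNA staining; plate controls were vehicle wells for no effect and reference inhibitor wells for full effect.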
[12] abbreviates: measured here: cell count channel max response.
[13] abbreviates: measured here: lipid channel max response.

DNA repair nuclease/redox regulator APEX1 (Homo sapiens), sequence (P27695 whole entry, looked up): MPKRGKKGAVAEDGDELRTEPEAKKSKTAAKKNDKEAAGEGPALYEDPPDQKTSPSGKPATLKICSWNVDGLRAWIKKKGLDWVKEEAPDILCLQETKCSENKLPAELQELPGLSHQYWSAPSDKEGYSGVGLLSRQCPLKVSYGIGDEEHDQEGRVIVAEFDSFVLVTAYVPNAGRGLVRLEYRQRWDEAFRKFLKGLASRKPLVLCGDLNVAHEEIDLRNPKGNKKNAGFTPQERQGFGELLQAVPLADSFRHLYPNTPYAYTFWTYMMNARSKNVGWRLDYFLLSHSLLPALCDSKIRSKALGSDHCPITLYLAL
Alpha-galactosidase A (Homo sapiens), sequence (P06280 whole entry, looked up): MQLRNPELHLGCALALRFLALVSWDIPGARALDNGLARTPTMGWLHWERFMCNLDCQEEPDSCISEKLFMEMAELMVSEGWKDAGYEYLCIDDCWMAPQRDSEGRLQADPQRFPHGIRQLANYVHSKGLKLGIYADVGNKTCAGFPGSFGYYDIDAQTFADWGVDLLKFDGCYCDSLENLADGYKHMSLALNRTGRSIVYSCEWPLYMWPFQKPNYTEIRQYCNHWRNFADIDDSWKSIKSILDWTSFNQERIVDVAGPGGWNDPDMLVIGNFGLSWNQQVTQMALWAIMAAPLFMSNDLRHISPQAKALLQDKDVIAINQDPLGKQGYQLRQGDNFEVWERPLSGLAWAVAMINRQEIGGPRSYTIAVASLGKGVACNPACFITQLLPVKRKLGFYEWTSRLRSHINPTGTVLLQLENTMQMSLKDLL

With `NOCC(=O)O`, the compound was called inactive in [1], in assay [2] and in assay [3]. Moreover, the activity change, negative = inhibition in assay [4] is 2.14% (inactive). The values for the max response in assay [4] (setting [12]) and in [4] (setting [13]) were -5.32% and 0.0357%, respectively. For the same compound, the Potency entry in assay [5], in [6], in assay [7] and in [8] was “inactive” each time.

In the case of `Cn1c(=O)[nH]c2ncn(C)c2c1=O`, the result in assay [1], in assay [2] and in [3] was inactive. Besides, the activity change, negative = inhibition in [4] is 0.383% (inactive). Besides, the max response in [4] (setting [12]) worked out at 10.7%; in assay [4] (setting [13]), 12.8%. For the same compound, the Potency entry in [5], in [6], in assay [9], in assay [8] and in assay [10] was “inactive” in each case.

Take `C[C@H](O)C(=O)C1=Nc2c(nc(N)[nH]c2=O)NC1`: the result in assay [1], in [2] and in assay [3] was inactive. The activity change, negative = inhibition in assay [4] is 3.44% (inactive). Further, the figures for the max response in assay [4] (setting [12]) and in assay [4] (setting [13]) were 8.97% and 8.64%, respectively. Further, the Potency result in assay [5], in [6], in assay [7], in assay [9], in assay [8] and in assay [10] was “inactive” throughout. The Potency result in [11] is “inactive”.

Take `O=C(O)C1=CCCN(CCON=C(c2ccccc2)c2ccccc2)C1`: the compound was classed as inactive in assay [1], in assay [2] and in [3]. In addition, the activity change, negative = inhibition in assay [4] is 3.28% (inactive) and 2.71% (inactive). Besides, the max response was -11.1% and 10.2% in [4] (setting [12]); -9.11% and 11.8% in [4] (setting [13]). Also, the Potency result in assay [5], in [6], in assay [7], in assay [9], in assay [10] and in [11] was “inactive” throughout.

Take `N#Cc1cc2nc(O)c(O)nc2cc1[N+](=O)[O-]`: the result in assay [1], in assay [2] and in assay [3] was inactive. In addition, the activity change, negative = inhibition in assay [4] is 3.63% (inactive) and -0.314% (inactive). Moreover, the max response in assay [4] (setting [12]) was 13.7% and -35.1%; in [4] (setting [13]), 18.1% and -33.4%. In assay [5], the Potency was 28.2 µM (active). In addition, the Potency entry in assay [6], in [9], in [10] and in [11] was “inactive” throughout.

As to `NC/C=C\C(=O)O`, the result in [1], in assay [2] and in assay [3] was inactive. For the same compound, in assay [4], the activity change, negative = inhibition was 4.68% (inactive) and 0.384% (inactive). Moreover, the max response is -7.52% and 26.3% in assay [4] (setting [12]); -6.79% and 26.6% in [4] (setting [13]). For the same compound, the Potency result in assay [6], in assay [7], in assay [9], in assay [8], in assay [10] and in assay [11] was “inactive” each time.

As to `Cc1nc(N=Nc2cc(S(=O)(=O)O)c3cc([N+](=O)[O-])cc(S(=O)(=O)O)c3c2)c(COP(=O)(O)O)c(C=O)c1O`, the compound was called inactive in assay [1], in assay [2] and in [3]. Besides, the activity change, negative = inhibition in [4] is -4.26% (inactive). Besides, the max response in [4] (setting [12]) came out at 6.63%; in assay [4] (setting [13]), 4.35%. In addition, the Potency was 2.82 µM (active) in [5], 10 µM (active) in [6] and 15.8 µM (active) in assay [7]. The Potency result in assay [10] was “inactive”.

As for `NCCNS(=O)(=O)c1cccc2c(Cl)cccc12`, the result in assay [1], in assay [2] and in assay [3] was inactive. The activity change, negative = inhibition in assay [4] is -0.563% (inactive). Further, the max response in assay [4] (setting [12]) is -2.01%; in assay [4] (setting [13]), -12.2%. Besides, the Potency entry in assay [6] is “inactive”. The Potency in assay [9] is 7.08 µM (active); in assay [8], 8.91 µM (active); in assay [10], 12.6 µM (active).

`NS(=O)(=O)c1cccc2c1c([N+](=O)[O-])cc1nc(O)c(O)nc12`: the compound was classed as inactive in [1], in assay [2] and in assay [3]. The activity change, negative = inhibition in [4] was -1.05% (inactive) and 1.23% (inactive). Further, the max response in [4] (setting [12]) was -22.6% and 10.1%; in [4] (setting [13]), -22.6% and 7.26%. For the same compound, the Potency result in assay [5], in assay [6], in assay [7], in assay [10] and in [11] was “inactive” throughout.

For the compound `Cn1c(=O)c2[nH]c(C3CCCC3)nc2n(C)c1=O`, the outcome in [1], in [2] and in [3] was inactive. Moreover, the activity change, negative = inhibition in assay [4] was 11.7% (inactive) and -0.538% (inactive). Moreover, the max response is 10.8% and -10.7% in assay [4] (setting [12]); 26.8% and -11.4% in assay [4] (setting [13]). In addition, the Potency result in [5], in assay [6], in [7], in [9], in assay [10] and in assay [11] was “inactive” throughout.
